The sample as a whole holds a higher share of hits than the screen did.
Shiga inhibitor – inhibitors of Shiga toxin in Vero cells | Vero cells, Shiga toxin protein synthesis inhibition reporter | inhibition, % at 38.7 µM | 290,000 tested, 9.2% active; in the data active means inhibition mostly above about 28%, no sharp cut-off; inactive means mostly below about 43%
AmpC inh detg – AmpC beta-lactamase inhibition with detergent present; AmpC hydrolysis of nitrocefin, absorbance 480 nm, 0.01% Triton; 370,000 tested, 0.041% active; Potency, µM (highest dose often 114 µM), hits mostly inhibitors; P00811; further: nearly all actives have a fitted effect of over 25% in size
Target sequence (P00811 whole entry, looked up): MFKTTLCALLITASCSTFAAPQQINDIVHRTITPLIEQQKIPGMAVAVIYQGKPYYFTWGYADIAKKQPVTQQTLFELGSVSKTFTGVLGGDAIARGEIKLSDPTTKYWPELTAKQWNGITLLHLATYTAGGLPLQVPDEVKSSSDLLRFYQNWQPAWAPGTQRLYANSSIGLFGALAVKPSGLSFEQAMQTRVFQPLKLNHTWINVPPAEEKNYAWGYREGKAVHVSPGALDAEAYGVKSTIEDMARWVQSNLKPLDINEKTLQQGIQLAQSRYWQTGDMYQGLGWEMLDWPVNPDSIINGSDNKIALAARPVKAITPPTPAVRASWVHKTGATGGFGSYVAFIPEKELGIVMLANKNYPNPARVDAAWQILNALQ
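20 mM phosphate pH 7.0 + 0.01% (detergent screen) or 0.0001% Triton X-100; 5.3 nM AmpC reagent; cpd preinc 15 min RT; nitrocefin (800 uM stock) to start; A480 q20 s × 4 min; Activity was normalised to no-enzyme and no-compound control wells.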
NS1 inh – inhibitors of influenza NS1 protein function. Potency, µM (top dose mostly 46.1 µM). 270,000 tested, 0.4% active; calls by dose curve; further: actives are rising curves; nearly all actives have a fitted effect of over 50% in size
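OD600 was taken as the measure of yeast growth restored by compound in an NS1-expressing S. cerevisiae strain. Cells had been washed out of glucose medium and diluted 1:100 into galactose -URA medium, pH 6.0.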
CHX counter – counter-screen for Shiga toxin inhibitors: cycloheximide protein synthesis inhibition; cell reporter, cycloheximide protein synthesis inhibition counterscreen; max response, %; 300,000 tested, 12% active; in the data active means max response mostly above about 13%, no sharp cut-off; inactive means mostly below about 14%; further: read at 38.3 µM for the half of the compounds with a filed dose
AmpC inh no detg – inhibitors of E. coli AmpC beta-lactamase without detergent; P00811; AmpC nitrocefin hydrolysis, absorbance 480 nm, 0.0001% Triton; Potency, µM (highest dose often 57.1 µM), most hits filed as inhibitors; 330,000 tested, 0.52% active; AID 485341; further: nearly all actives have a fitted effect of over 20% in size
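20 mM phosphate pH 7.0 + 0.01% (detergent screen) or 0.0001% Triton X-100; 5.3 nM AmpC reagent; cpd preinc 15 min RT; nitrocefin (800 uM stock) to start; A480 q20 s × 4 min; Activity was normalised to no-enzyme and no-compound control wells.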
Each line names hits and unclear results; the compound was inactive in the other large screens. Unless noted, the call rests on the fitted dose curve; in most records, active means well fitted curve in the direction sought with a large enough effect; inconclusive means small, poorly fitted or top-dose-only effect, or another doubt; inactive means no such curve, though single readings can be large; an effect the other way counts as inactive or inconclusive.

CN(c1ccc(C(=O)N2CCOCC2)cc1)S(=O)(=O)c1ccc(Cl)cc1	Shiga inhibitor 34, CHX counter 10
O=C(CCC(=O)N1Cc2ccccc2Oc2ncccc21)NCc1ccccc1Cl	none (no result: Shiga inhibitor, NS1 inh, CHX counter, AmpC inh no detg)
O=C(Nc1ccccc1)c1ccc(OC(=O)c2ccccc2)cc1	AmpC inh detg inconclusive
O=Cc1ccc(OCC(=O)NCC2CCCO2)cc1 (stereo not given)	AmpC inh detg inconclusive
COCCn1c(C)cc(C(=O)CSc2nnc3ccccn23)c1C	none
CCCCNC(=O)c1ccccc1Cl	none
COc1ccc(NC(=O)NC(C)C2CC3CCC2C3)cc1 (stereo not given)	none
Cc1ccc(NC(=O)CNC(C)c2ccccc2)cc1 (stereo not given)	Shiga inhibitor 50, CHX counter 29
CCOC(=O)CN(Cc1sccc1C)C(=O)Nc1cccc(OC)c1	Shiga inhibitor 48, CHX counter 12
O=C(c1cnc2n(c1=O)CCS2)N1CCN(C(c2ccccc2)c2ccc(Cl)cc2)CC1 (stereo not given)	AmpC inh detg inconclusive
COc1cccc2c1cc1c(=O)n(CC(=O)N3CCN(c4ccc(Cl)cc4)CC3)nc(C)n12	none (no result: Shiga inhibitor, NS1 inh, CHX counter, AmpC inh no detg)
Cc1cc(NC(=O)COc2cccc3cccnc23)no1	Shiga inhibitor active, CHX counter 33
COc1cccc(C(=O)NC(=S)Nc2ccc(N(C)C)cc2)c1	Shiga inhibitor 102, CHX counter 34
C/C(=N\NC(=O)C1CC1)c1ccc(NC(=O)c2ccc(Br)o2)cc1	Shiga inhibitor 55, CHX counter 24
CCOC(=O)c1sc(NC(=S)NC(=O)C2CCCC2)cc1C	Shiga inhibitor 10.3
Cc1cccc(C)c1NC(=O)C1CCN(S(C)(=O)=O)CC1	AmpC inh detg inconclusive
c1ccc(-c2noc(CCC3CCCC3)n2)cc1	CHX counter 20
O=S(=O)(NCCc1ccc2c(c1)OCCO2)c1cccs1	CHX counter 19
C[C@@H]1[C@H](O)C[C@@]23COC(=O)C2=CCCC3[C@@]1(C)CCC1COC(=O)C1 (stereo not given in full)	none (no result: Shiga inhibitor, NS1 inh, CHX counter)
CCOC(=O)CCn1nc(-c2ccc(Cl)cc2)cc1N	CHX counter 20
O=C(NCCCl)Nc1cccnc1Cl	CHX counter 12
Cc1cc(/C=N/Nc2ccc([N+](=O)[O-])cn2)c(C)n1-c1ccc(C(=O)O)cc1	none (no result: NS1 inh)
NC1=N[C@H](c2ccc(Cl)cc2)N(c2ccc(S(=O)(=O)Nc3ncccn3)cc2)C(N)=N1	none (no result: Shiga inhibitor, AmpC inh detg, CHX counter, AmpC inh no detg)
O=c1cc(-c2ccc(F)cc2)nc(SCc2nc(-c3cccc(Cl)c3)no2)[nH]1	none (no result: Shiga inhibitor, NS1 inh, CHX counter, AmpC inh no detg)
Cc1cc(-c2ccccc2)n[nH]1	none (no result: NS1 inh)
CCN1C(=O)S/C(=C/c2cn(C)c3ccccc23)C1=O	Shiga inhibitor 44, CHX counter 27
C=CCN(c1ccc(C(=O)NCCc2ccccc2)cc1)S(C)(=O)=O	CHX counter 40.3
CCCCc1ccc(-c2ccc(Br)cc2)nc1	Shiga inhibitor 86.1, CHX counter 35.1
O=C(Nc1ccc(C(=O)N2CCOCC2)cc1)c1cccc(Br)c1	CHX counter 29.7
Cc1sc2c(c1C)C(=O)NC(c1ccccc1F)N2 (stereo not given)	Shiga inhibitor 100, AmpC inh detg inconclusive, CHX counter 31
CCOCCCNC(=O)c1ccc(OC(C)=O)cc1	none
CC(=O)Nc1nnc(COc2ccc(Cl)cc2)s1	Shiga inhibitor 92.2, CHX counter 56.6 (no result: NS1 inh)
CN(C)S(=O)(=O)c1cc(NC(=O)CSc2nn(-c3ccc(Cl)cc3)c(=S)s2)ccc1Cl	AmpC inh detg inconclusive, NS1 inh inconclusive, AmpC inh no detg 14µM
CC1CCN(C(=O)CN2c3ccc(Br)cc3-c3ccccc3S2(=O)=O)CC1	none (no result: Shiga inhibitor, NS1 inh, CHX counter, AmpC inh no detg)
COc1cc(SC)ccc1C(=O)Nc1ccc(S(=O)(=O)N2CCCC2)cc1	AmpC inh detg inconclusive
Cc1cc(C(=O)CSc2nnc(-c3ccc(F)cc3)o2)c(C)n1CC1CCCO1 (stereo not given)	AmpC inh detg inconclusive
Cc1ccc(NC(=O)c2c(-c3c(F)cccc3Cl)noc2C)cc1F	AmpC inh no detg inconclusive
CCOC(=O)c1oc2ccc(CNCCO)c(Cl)c2c1C	Shiga inhibitor 82, AmpC inh detg inconclusive, CHX counter 40
CC(=O)N1c2ccc(S(=O)(=O)N3CCC(C(=O)N4CCN(c5ccc(Cl)cc5)CC4)CC3)cc2CC1C (stereo not given)	none
O=C(c1ccc2c(c1)N(Cc1ccccc1)C(=O)c1ccccc1S2(=O)=O)N1CCN(c2ccccn2)CC1	none (no result: Shiga inhibitor, NS1 inh, CHX counter, AmpC inh no detg)
CCc1ccc(CNC(=O)Cc2ccc(NC(=O)C3=C(C)OCCS3)cc2)cc1	Shiga inhibitor 57, CHX counter 36
O=c1c(C(c2ccccc2)c2c(O)sc3ccccc3c2=O)c(O)sc2ccccc12	AmpC inh no detg 16µM

Compound activity: PubChem, National Center for Advancing Translational Sciences (NCATS)
